Test results as given in PubChem BioAssay (NCATS).
Inconclusive results are not listed. The source made the active and inactive calls. Unless noted, the call rests on the fitted dose curve; in most records, active means well fitted curve in the direction sought with a large enough effect; inconclusive means small, poorly fitted or top-dose-only effect, or another doubt; inactive means no such curve, though single readings can be large; an effect the other way counts as inactive or inconclusive.

What was measured:
[1] = Quantitative High-Throughput drug screen in 47 multiple myeloma cell lines against the NCATS MIPE library collection: UTMC2_PLB cell viability assay (AID 1919868); details: CellTiter-Glo ATP luminescence, 48 h; viability (% of DMSO control): at 45.8 µM (top of the series) unless noted; further: nearly all actives have a fitted effect of over 55% in size
How it was run: (§1)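 Viability after 48 h drug exposure was measured as ATP-dependent luminescence. Cells, 500 per well, sat at 37 °C under 5% CO2; DMSO wells set 100%, media-only wells 0%.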

[2] = Quantitative High-Throughput drug screen in 47 multiple myeloma cell lines against the NCATS MIPE library collection: PE2_PLB cell viability assay (AID 1919869); further: nearly all actives have a fitted effect of over 35% in size
How it was run: as §1

[3] = Quantitative High-Throughput drug screen in 47 multiple myeloma cell lines against the NCATS MIPE library collection: PCM6_Riken cell viability assay (AID 1919870); further: nearly all actives have a fitted effect of over 30% in size
How it was run: as §1

[4] = Quantitative High-Throughput drug screen in 47 multiple myeloma cell lines against the NCATS MIPE library collection: KMS11_JCRBsus cell viability assay (AID 1919873); further: nearly all actives have a fitted effect of over 50% in size
How it was run: as §1

[5] = Quantitative High-Throughput drug screen in 47 multiple myeloma cell lines against the NCATS MIPE library collection: KMS28BM_JCRB cell viability assay (AID 1919874); further: nearly all actives have a fitted effect of over 35% in size
How it was run: as §1

[6] = qHTS drug screen for cell cycle checkpoint inhibitors in PARPi-resistant BRCA-mutant ovarian cancer cell lines. (AID 1963452; calls by dose curve); details: PEO1/OlaR viability, CellTiter-Glo luminescence, 96 h; for Z-AUC: stronger effect = lower value
How it was run: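 PEO1, PEO4 and PEO1/OlaR ovarian cancer cells, 600 per well, exposed 96 h at 37C to a dilution series. Viability read by CellTiter-Glo luminescence, normalized to DMSO and empty wells; activity summarized as Z-AUC.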

[7] = qHTS for identification of novel therapeutic agents for treatment of microphthalmiaassociated transcription factor (MiT) renal cell carcinoma (RCC) (AID 1963991; calls by dose curve); details: CellTiter-Glo, 48 h; for z-score: stronger effect = lower value; for Potency: active = Z-AUC below -0.8 in all three lines
How it was run: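 Three TFE3-fusion RCC lines (UOK109, UOK124, UOK145), 500 cells/well in complete medium, were treated with MIPE 4.0 compounds for 48 hours at 37 C. Viability was by CellTiter-Glo luminescence, normalized to DMSO (100%) and empty wells (0%); curves fitted over 11 concentrations.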

[8] = Quantitative High-Throughput drug screen in 47 multiple myeloma cell lines against the NCATS MIPE library collection: OPM2_DSMZ cell viability assay (AID 1919872); further: nearly all actives have a fitted effect of over 30% in size
How it was run: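 Inhibition of cell viability is measured here. Each line was plated at 500 cells per well, treated with MIPE 4.0 drugs, kept 48 hours at 37C, then assayed for ATP content by CellTiter-Glo luminescence.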

[9] = Quantitative High-Throughput drug screen in 47 multiple myeloma cell lines against the NCATS MIPE library collection: RPMI8226_ATCC cell viability assay (AID 1919871); further: nearly all actives have a fitted effect of over 30% in size
How it was run: as §1

[10] = qHTS profiling for inhibitors of Plasmodium falciparum proliferation (AID 504749); further: nearly all actives have a fitted effect of over 60% in size; details: P. falciparum in erythrocytes, SYBR Green DNA, 72 h
How it was run: (§2)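 Readout was DNA-dye fluorescence from lysed cultures, ex 485/em 535 nm. Parasitized red cells had grown 72 h with compound; data scaled between 0.29 uM artemisinin and DMSO wells and corrected using vehicle-only plates.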

[11] = test system: 3D7; assay: as above; details: P. falciparum in erythrocytes, SYBR Green DNA, 72 h; series mostly up to 28.7 µM
How it was run: as §2

[12] = test system: 7G8; assay: as above; details: P. falciparum in erythrocytes, SYBR Green DNA, 72 h; series mostly up to 28.7 µM
How it was run: as §2

[13] = test system: AA1029; assay: as above; details: P. falciparum in erythrocytes, SYBR Green DNA, 72 h; series mostly up to 28.7 µM
How it was run: as §2

[14] = test system: AS120; assay: as above; details: P. falciparum in erythrocytes, SYBR Green DNA, 72 h; series mostly up to 28.7 µM
How it was run: as §2

[15] = test system: ATS189; assay: as above; details: P. falciparum in erythrocytes, SYBR Green DNA, 72 h; series mostly up to 28.7 µM
How it was run: as §2

[16] = test system: ATS95; assay: as above; details: P. falciparum in erythrocytes, SYBR Green DNA, 72 h; series mostly up to 28.7 µM
How it was run: as §2

[17] = test system: C2A; assay: as above; details: P. falciparum in erythrocytes, SYBR Green DNA, 72 h; series mostly up to 28.7 µM
How it was run: as §2

[18] = test system: CP185; assay: as above; details: P. falciparum in erythrocytes, SYBR Green DNA, 72 h; series mostly up to 28.7 µM
How it was run: as §2

[19] = test system: CP191; assay: as above; details: P. falciparum in erythrocytes, SYBR Green DNA, 72 h; series mostly up to 28.7 µM
How it was run: as §2

[20] = test system: CP192; assay: as above; details: P. falciparum in erythrocytes, SYBR Green DNA, 72 h; series mostly up to 28.7 µM
How it was run: as §2

[21] = measured here: PEO1 parental Z-AUC
[22] = TFE3-RCC UOK109 viability, measured here: UOK109 Z-AUC
[23] = TFE3-RCC viability, measured here: UOK124 Z-AUC
[24] = TFE3-RCC viability, measured here: UOK145 Z-AUC
Potency means the concentration at half of the fitted maximal effect.

## CCCCN1CCC(CNC(=O)c2c3n(c4ccccc24)CCCO3)CC1
[1]
  Potency: 9350 nM (active)
[2]
  Potency: 11800 nM (active)
[3]
  Potency: 3320 nM (active)
[4]
  Potency: 13200 nM (active)

## O=C(NCCS(=O)(=O)c1ccc(C(F)(F)F)cn1)c1ccc(Cl)cc1
[1]
  Potency: inactive
[2]
  Potency: inactive
[3]
  Potency: inactive
[4]
  Potency: inactive
[5]
  Potency: inactive
[6]
  Z-AUC: 0.591 (inactive)
[6]; [21]
  Z-AUC: 0.415
[6]; measured here: PEO4 Z-AUC
  Z-AUC: 0.479
[7]; [22]
  z-score: -0.45
[7]; [23]
  z-score: 0.348
[7]; [24]
  z-score: 0.45

## CC1(C)CCC(c2ccc(Cl)cc2)=C(CN2CCN(c3ccc(C(=O)NS(=O)(=O)c4ccc(N[C@H](CCN5CCOCC5)CSc5ccccc5)c(S(=O)(=O)C(F)(F)F)c4)cc3)CC2)C1
[1]
  Potency: 93.5 nM (active)
[2]
  Potency: 2640 nM (active)
[3]
  Potency: 26.4 nM (active)
[8]
  Potency: 18700 nM (active)
[5]
  Potency: 332 nM (active)
[6]
  Z-AUC: -0.481 (inactive)
[6]; [21]
  Z-AUC: -0.554
[6]; measured here: PEO4 Z-AUC
  Z-AUC: -1.15

## Cc1cn2cc(C(=O)N(C)CCO)cc(N[C@@H]3CCOc4cccc(C)c43)c2n1
[1]
  Potency: inactive
[2]
  Potency: inactive
[9]
  Potency: inactive
[4]
  Potency: inactive
[5]
  Potency: inactive
[6]
  Z-AUC: 1.4 (inactive)
[6]; [21]
  Z-AUC: 1.4
[6]; measured here: PEO4 Z-AUC
  Z-AUC: 1.61

## OCc1ccc(-c2ccc(-c3ccc(CO)s3)o2)s1
[1]
  Potency: 16600 nM (active)
[2]
  Potency: 3720 nM (active)
[9]
  Potency: 23500 nM (active)
[8]
  Potency: 23500 nM (active)

## C[C@@H]1CN(CC(=O)Nc2ccc3c(c2)Cc2cccc(-c4cc(=O)cc(N5CCOCC5)o4)c2S3)C[C@H](C)O1
[1]
  Potency: 6620 nM (active)
[2]
  Potency: 13200 nM (active)
[3]
  Potency: 9350 nM (active)
[4]
  Potency: 16600 nM (active)
[6]
  Z-AUC: 0.729 (inactive)
[6]; [21]
  Z-AUC: 0.761
[6]; measured here: PEO4 Z-AUC
  Z-AUC: 0.901

## CN(C)CC=CC(=O)Nc1cc2c(Nc3ccc(F)c(Cl)c3)ncnc2cc1O[C@H]1CCOC1
[1]
  Potency: 5260 nM (active)
[2]
  Potency: 2960 nM (active)
[9]
  Potency: 16600 nM (active)
[4]
  Potency: 6620 nM (active)
[5]
  Potency: 11800 nM (active)

## O=C(C=Cc1cccnc1)NCCCCC1CCN(C(=O)c2ccccc2)CC1
[1]
  Potency: 1 nM (active)
[2]
  Potency: 13.2 nM (active)
[9]
  Potency: 93.5 nM (active)
[4]
  Potency: 14.8 nM (active)
[5]
  Potency: 83.3 nM (active)

## CCCCOc1c(C(=O)c2c(F)cc(C)cc2F)cnc2n[nH]cc12
[1]
  Potency: 3320 nM (active)
[2]
  Potency: 3720 nM (active)
[9]
  Potency: 5900 nM (active)
[8]
  Potency: 7430 nM (active)
[4]
  Potency: 2640 nM (active)
[5]
  Potency: 2960 nM (active)
[6]
  Z-AUC: 0.41 (inactive)
[6]; [21]
  Z-AUC: 0.585
[6]; measured here: PEO4 Z-AUC
  Z-AUC: -0.136

## Cc1nc(N)ncc1-c1nc(N2CCOCC2)c2sc(C(C)(C)O)cc2n1
[1]
  Potency: 332 nM (active)
[2]
  Potency: 1050 nM (active)
[9]
  Potency: 264 nM (active)
[8]
  Potency: 3720 nM (active)
[4]
  Potency: 83.3 nM (active)
[6]
  Z-AUC: 0.231 (inactive)
[6]; [21]
  Z-AUC: 0.219
[6]; measured here: PEO4 Z-AUC
  Z-AUC: 0.116

## CCN1CCN(CC(=O)Nc2ccc(-c3cccc4c(=O)cc(N5CCOCC5)oc34)c3sc4ccccc4c23)CC1
[1]
  Potency: 187 nM (active)
[2]
  Potency: 833 nM (active)
[3]
  Potency: 1480 nM (active)
[8]
  Potency: 3720 nM (active)
[4]
  Potency: 332 nM (active)
[5]
  Potency: 4690 nM (active)
[6]
  Z-AUC: -1.21 (inactive)
[6]; [21]
  Z-AUC: -0.89
[6]; measured here: PEO4 Z-AUC
  Z-AUC: -0.929
[7]; TFE3-RCC UOK109 viability
  Potency: 2640 nM (active)
[7]; [22]
  z-score: -2
[7]; [23]
  z-score: -1.8
[7]; [24]
  z-score: -2.12

## NC(=O)Nc1cc(-c2cccc(F)c2)sc1C(=O)N[C@H]1CCCNC1
[1]
  Potency: 105 nM (active)
[2]
  Potency: 469 nM (active)
[3]
  Potency: 4690 nM (active)
[4]
  Potency: 526 nM (active)
[5]
  Potency: 1870 nM (active)
[6]
  Potency: 110 nM (active)
[6]; [21]
  Z-AUC: -1.9
[6]; measured here: PEO4 Z-AUC
  Z-AUC: -1.5
[7]; TFE3-RCC UOK109 viability
  Potency: 935 nM (active)
[7]; [22]
  z-score: -1.42
[7]; [23]
  z-score: -1.69
[7]; [24]
  z-score: -1.85

## CC(C)c1ccccc1Cc1cc(C(=O)Nc2ccc(S(=O)(=O)c3ccccc3C(C)(C)C)cc2)c(O)c(O)c1O
[1]
  Potency: 4690 nM (active)
[2]
  Potency: 5260 nM (active)
[3]
  Potency: 7430 nM (active)
[4]
  Potency: 5260 nM (active)
[5]
  Potency: 10500 nM (active)
[6]
  Z-AUC: 0.413 (inactive)
[6]; [21]
  Z-AUC: 0.393
[6]; measured here: PEO4 Z-AUC
  Z-AUC: 0.535

## CNC(=O)c1c(F)cccc1Nc1nc(Nc2cc3c(cc2OC)CCN3C(=O)CN(C)C)nc2[nH]ccc12
[1]
  Potency: 93.5 nM (active)
[2]
  Potency: 2640 nM (active)
[3]
  Potency: 9350 nM (active)
[4]
  Potency: 66.2 nM (active)
[5]
  Potency: 118 nM (active)
[6]
  Z-AUC: -0.375 (inactive)
[6]; [21]
  Z-AUC: -0.266
[6]; measured here: PEO4 Z-AUC
  Z-AUC: -0.708

## O=C(CCCCCCNC(=O)c1cnc(N(c2ccccc2)c2ccccc2)nc1)NO
[1]
  Potency: 7430 nM (active)
[2]
  Potency: 9350 nM (active)
[9]
  Potency: 14800 nM (active)
[8]
  Potency: 10500 nM (active)
[4]
  Potency: 7430 nM (active)
[5]
  Potency: 4180 nM (active)
[6]
  Z-AUC: 0.809 (inactive)
[6]; [21]
  Z-AUC: 0.473
[6]; measured here: PEO4 Z-AUC
  Z-AUC: 0.434

## Nc1ccccc1NC(=O)c1ccc(CNC(=O)OCc2cccnc2)cc1
[1]
  Potency: 1320 nM (active)
[2]
  Potency: 1660 nM (active)
[9]
  Potency: 3320 nM (active)
[8]
  Potency: 2090 nM (active)
[4]
  Potency: 1870 nM (active)
[5]
  Potency: 1050 nM (active)
[6]
  Z-AUC: -0.769 (inactive)
[6]; [21]
  Z-AUC: -1.32
[6]; measured here: PEO4 Z-AUC
  Z-AUC: -1.54

## CCC1=C[C@@H]2CN(C1)Cc1c([nH]c3ccccc13)[C@@](C(=O)OC)(c1cc3c(cc1OC)N(C)[C@@H]1[C@@](O)(C(=O)OC)[C@H](OC(C)=O)[C@]4(CC)C=CCN5CC[C@]31[C@@H]54)C2
[1]
  Potency: 1 nM (active)
[2]
  Potency: 26.4 nM (active)
[9]
  Potency: 118 nM (active)
[8]
  Potency: 16.6 nM (active)
[5]
  Potency: 4.7 nM (active)
[10]; parasite line A
  Potency: 3160 nM (active)
[10]; parasite line B
  Potency: 5010 nM (active)
[11]
  Potency: 3160 nM (active)
[12]
  Potency: 2240 nM (active)
[13]
  Potency: 1580 nM (active)
[14]
  Potency: 1410 nM (active)
[15]
  Potency: 1780 nM (active)
[16]
  Potency: 2000 nM (active)
[17]
  Potency: 1260 nM (active)
[18]
  Potency: 3160 nM (active)
[19]
  Potency: 3980 nM (active)
[20]
  Potency: 4260 nM (active)
